Reference: PubChem BioAssay (EPA / NIEHS)
Inconclusive results are not listed. Active and inactive are the calls of the source. The calls were made as follows: active = hit-call score of the fitted dose curve at least 0.9, where 1 is the maximum; inconclusive = response in the unintended direction; inactive = score below 0.9.

Experiment: Tanguay_ZF_120hpf_CFIN_legacy: (Legacy) Oregon State University Tanguay Lab 120 Hour Post-fertilization zebrafish Assay for Caudal Fin Malformation (AID 2283649)
Method: Tanguay_ZF_120hpf_legacy is a whole embryo, multiplexed endpoint assay using zebrafish larvae exposed for 120 hours post fertilization on a 96-well plate.Tanguay_ZF_120hpf_CFIN_legacy is one of one assay component(s) measured or calculated from the Tanguay_ZF_120hpf_legacy assay. It is designed to make measurements of zebrafish development as detected with brightfield microscopy of developing zebrafish embryos.Data from the assay component Tanguay_ZF_120hpf_CFIN_legacy was analyzed into 1 assay endpoints. This assay endpoint, Tanguay_ZF_120hpf_CFIN_legacy, was analyzed in the positive analysis fitting direction relative to DMSO as the negative control and baseline of activity. Using a type of morphology reporter, gain-of-signal activity can be used to understand changes in developmentals as they relate to the whole embryo. To generalize the intended target to other relatable targets, this assay endpoint is annotated to the zebrafish development intended target family, where the subfamily is caudal fin morphogenesis.
Zebrafish husbandry: Tropical 5D wild-type adult zebrafish were housed in at an approximate density of 1000 per 100 gallon tank at the Sinnhuber Aquatic Research Laboratory, Oregon State University, Corvallis, OR. Each tank was kept at standard laboratory conditions of 28C on a 14-h light/10-h dark photoperiod in fish water consisting of reverse osmosis water supplemented with a commercially available salt (Instant Ocean). Spawning funnels were placed into the tanks the night prior, and embryos were collected and staged. To increase bioavailability, the chorion was enzymatically removed using pronase (63.6mg/ml, >/= 3.5U/mg, Sigma-Aldrich: P5147) at 4 hours post fertilization (hpf) using a custom automated dechorionator.Chemical exposures: Six hpf dechorionated embryos were placed 1 embryo per well in a 96-well plate prefilled with 90 ul of EM using automated embryo placement systems (AEPS). Ten microliters of each row of dilution plate 2 was added to 2 exposure plates. The final DMSO concentration used was 0.64% (vol/vol). Thirty-two embryos were also exposed to 5uM trimethyltin chloride (positive control). Plates were sealed to prevent evaporation and foil covered to reduce light exposure and kept in a 28C incubator. Embryos were statically exposed until 120 hpf. At 24 hpf, embryos were assessed for photomotor response using a custom photomotor response analysis tool (PRAT) and for developmental toxicity endpoints (MO24: mortality at 24 hpf, DP: developmental progression, SM: spontaneous movement, and NC: notochord distortion). At 120 hpf, locomotor activity was measured using Viewpoint Zebralab and assessed for 18 endpoints. Zebrafish acquisition and analysis program (ZAAP), a custom program designed to inventory, acquire, and manage zebrafish data, was used to collect developmental endpoints as either present or absent (i.e., binary responses were recorded). If mortality occurred for an embryo (at either 24 or 120 hpf), the non-mortality endpoints were not measured.

Question: Which outcome does the source give for `CS(=O)(=O)c1cc(C(F)(F)F)ccc1C(=O)c1cnoc1C1CC1` here?
Answer: Its outcome is “inactive”.

Question: For `Nc1cnn(-c2ccccc2)c(=O)c1Cl`, which outcome is on record?
Answer: Its outcome is “inactive”.

Question: Which outcome does the source give for `N#Cc1c[nH]cc1-c1cccc2c1OC(F)(F)O2` here?
Answer: The outcome was “inactive”.

Question: With `COCc1cnc(C2=NC(C)(C(C)C)C(=O)N2)c(C(=O)O)c1` (stereo not given) as the compound, how does the outcome read?
Answer: Its outcome is “inactive”.

Question: For `O=P(O)(O)CCCl`, which outcome is on record?
Answer: The outcome was “inactive”.

Question: For `CC1(C)C(C=C(Cl)Cl)C1C(=O)OC(C#N)c1cccc(Oc2ccccc2)c1` (stereo not given), which outcome is on record?
Answer: The outcome was “inactive”.

Question: With `COP(=S)(OC)Oc1ccc([N+](=O)[O-])c(C)c1` as the compound, how does the outcome read?
Answer: Its outcome is “inactive”.

Question: With `CCCCC(C#N)(Cn1cncn1)c1ccc(Cl)cc1` (stereo not given) as the compound, how does the outcome read?
Answer: The outcome was “inactive”.

Question: With `CCSC(=O)N1CCCCCC1` as the compound, how does the outcome read?
Answer: Its outcome is “inactive”.

Question: With `Nc1c(Cl)c(Cl)nc(C(=O)O)c1Cl` as the compound, how does the outcome read?
Answer: Its outcome is “inactive”.

Question: Which outcome does the source give for `CCOC(=O)C(C)OC(=O)c1cc(Oc2ccc(C(F)(F)F)cc2Cl)ccc1[N+](=O)[O-]` (stereo not given) here?
Answer: Its outcome is “inactive”.

Question: Which outcome does the source give for `CNC(=O)N(C)c1nnc(C(C)(C)C)s1` here?
Answer: Its outcome is “inactive”.

Question: Which outcome does the source give for `COP(=S)(OC)SCn1nnc2ccccc2c1=O` here?
Answer: Its outcome is “inactive”.

Question: With `COP(=O)(OC)O/C(C)=C/C(=O)N(C)C` as the compound, how does the outcome read?
Answer: The outcome was “inactive”.

Question: Which outcome does the source give for `CC(C)=CC1C(C(=O)OCc2coc(Cc3ccccc3)c2)C1(C)C` (stereo not given) here?
Answer: Its outcome is “inactive”.

Question: For `CS(=O)(=O)c1ccc(C(=O)C2C(=O)CCCC2=O)c([N+](=O)[O-])c1`, which outcome is on record?
Answer: Its outcome is “inactive”.

Question: For `N#CN=C1SCCN1Cc1ccc(Cl)nc1`, which outcome is on record?
Answer: Its outcome is “inactive”.

Question: Which outcome does the source give for `CC(C)Nc1nc(Cl)nc(NC(C)C)n1` here?
Answer: The outcome was “inactive”.

Question: Which outcome does the source give for `Nc1c(Cl)c(F)nc(OCC(=O)O)c1Cl` here?
Answer: The outcome was “inactive”.

Question: Which outcome does the source give for `COC(=O)c1c(C(F)F)nc(C(F)(F)F)c(C2=NCCS2)c1CC(C)C` here?
Answer: The outcome was “inactive”.

Question: For `CCOP(=S)(OCC)Oc1nc(Cl)n(C(C)C)n1`, which outcome is on record?
Answer: The outcome was “inactive”.

Question: For `CN/C(=N\[N+](=O)[O-])NCc1cnc(Cl)s1`, which outcome is on record?
Answer: The outcome was “inactive”.

Question: With `Clc1nc(Cl)nc(Nc2ccccc2Cl)n1` as the compound, how does the outcome read?
Answer: The outcome was “inactive”.

Question: For `CCCN(CC)CC1COC2(CCC(C(C)(C)C)CC2)O1` (stereo not given), which outcome is on record?
Answer: Its outcome is “inactive”.

Question: For `CCNC(=O)NC(=O)C(C#N)=NOC`, which outcome is on record?
Answer: The outcome was “inactive”.

Question: For `CC(C)N1C(=O)N(c2ccccc2)CSC1=NC(C)(C)C`, which outcome is on record?
Answer: The outcome was “inactive”.

Question: Which outcome does the source give for `OC(c1ccc(Cl)cc1)(c1ccc(Cl)cc1)C(Cl)(Cl)Cl` here?
Answer: Its outcome is “inactive”.

Question: For `CCCCOCN(C(=O)CCl)c1c(CC)cccc1CC`, which outcome is on record?
Answer: The outcome was “inactive”.

Question: For `CC1(C)CON(Cc2ccccc2Cl)C1=O`, which outcome is on record?
Answer: Its outcome is “inactive”.

Question: Which AC50 does the source give for `COCC(C)N(C(=O)CCl)c1c(C)csc1C` (stereo not given) here?
Answer: The AC50 was 36.2 µM (active).

Question: Which outcome does the source give for `CCOc1cc(C(C)(C)C)ccc1C1COC(c2c(F)cccc2F)=N1` (stereo not given) here?
Answer: Its outcome is “inactive”.

Question: With `Cc1ccc(N=CN(C)C=Nc2ccc(C)cc2C)c(C)c1` as the compound, how does the outcome read?
Answer: Its outcome is “inactive”.

Question: For `CCNP(=S)(OC)O/C(C)=C/C(=O)OC(C)C` (stereo not given), which outcome is on record?
Answer: The outcome was “inactive”.

Question: With `CC(C)NC(=O)N1CC(=O)N(c2cc(Cl)cc(Cl)c2)C1=O` as the compound, how does the outcome read?
Answer: Its outcome is “inactive”.

Question: Which outcome does the source give for `Clc1cccc(C(Cl)(Cl)Cl)n1` here?
Answer: Its outcome is “inactive”.

Question: Which outcome does the source give for `CC1(C)C(C(=O)OC(C#N)c2cccc(Oc3ccccc3)c2)C1(C)C` (stereo not given) here?
Answer: The outcome was “inactive”.

Question: With `CO/N=C(/C1=NOCCO1)c1ccccc1Oc1ncnc(Oc2ccccc2Cl)c1F` as the compound, how does the AC50 read?
Answer: Its AC50 is 6.85 µM (active).

Question: For `CCN(CC)c1nc(C)cc(OP(=S)(OC)OC)n1`, which outcome is on record?
Answer: The outcome was “inactive”.

Question: For `O=C1C2CC=CCC2C(=O)N1SC(Cl)(Cl)Cl` (stereo not given), which outcome is on record?
Answer: The outcome was “inactive”.

Question: With `COC(=O)NC(=S)Nc1ccccc1NC(=S)NC(=O)OC` as the compound, how does the outcome read?
Answer: Its outcome is “inactive”.
